Screens deposited in PubChem by several laboratories.
Compounds with a hit are over-represented: about 3% of the library has one in this group of screens.
FadD28 FP inh – inhibitors of Mycobacterium tuberculosis FadD28 bisubstrate binding; hit rate 0.22% among 360,000; inhibition, % at 12.5 µM; AID 588549; FadD28 bisubstrate probe binding, fluorescence polarization; in the data active = inhibition above about 8.5%, passing the limit was not always enough; inconclusive = no clear call, values can overlap the other calls
FBA Mtb inh – Mtb fructose-bisphosphate aldolase inhibition. P9WQA3. purified M. tuberculosis FBA, fluorescence read-out. inhibition, % at 1 µM. hit rate 2.3% among 360,000. AID 588726; in the data active = inhibition above about 27%;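 note: 0% = vehicle and 100% = reference inhibitor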
Target sequence (P9WQA3 whole entry, looked up): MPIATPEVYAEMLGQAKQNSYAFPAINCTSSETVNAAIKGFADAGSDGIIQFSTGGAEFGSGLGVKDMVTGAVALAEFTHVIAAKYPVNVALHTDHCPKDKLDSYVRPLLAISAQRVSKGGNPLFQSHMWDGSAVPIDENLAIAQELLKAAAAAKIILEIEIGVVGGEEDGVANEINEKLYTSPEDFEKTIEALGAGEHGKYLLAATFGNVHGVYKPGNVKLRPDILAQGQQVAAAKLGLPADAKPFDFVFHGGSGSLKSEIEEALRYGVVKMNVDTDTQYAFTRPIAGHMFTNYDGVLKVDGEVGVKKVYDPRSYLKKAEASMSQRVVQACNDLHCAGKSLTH
BioA inh – BioA (M. tuberculosis) enzyme inhibition; purified M. tuberculosis BioA enzyme, plate reader; inhibition, % at 9.99 µM; hit rate 0.096% among 360,000; in the data active = inhibition above about 40%; inconclusive = no clear call, values can overlap the other calls
Rv3671c inh – inhibitors of M. tuberculosis serine protease Rv3671c. hit rate 0.048% among 320,000. P9WHR9. inhibition, % at 5.96 µM; in the data active = inhibition above about 38%;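 note: extracellular domain of Rv3671c used as enzyme; 0% = enzyme with DMSO and 100% = no enzyme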
GDH-TPI inh – GDH-TPI coupled enzyme inhibition counter-screen; GDH-TPI coupled enzyme counterscreen, NADH absorbance; inhibition, % at 4.8 µM; hit rate 1.2% among 360,000; AID 588335; in the data active = inhibition above about 30%;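 note: 0% = DMSO wells and 100% = wells lacking the enzyme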
The depositor's hits bear a star; ? = inconclusive; / = no result shown.

SMILES | FadD28 FP inh | FBA Mtb inh | BioA inh | Rv3671c inh | GDH-TPI inh
COc1cc2[nH]c3c(N4CCN(c5ccc(Cl)cc5)CC4)ncnc3c2cc1OC | -1 | 12 | 0 | 38* | -7
CN(C)CCCNC(=O)C[C@@H]1CC[C@H](NS(=O)(=O)c2ccc(F)cc2)[C@@H](CO)O1 | / | / | 3 | / | /
O=C(Nc1nc2c(s1)CN(Cc1ccccc1)CC2)C1CCC1 | -2 | 9 | -3 | 9 | 16
COc1cc(/C=C2\SC(N)=NC2=O)ccc1O | 0 | -8 | -3 | / | 39*
NC(=S)N=Nc1c(O)cc(O)c2[nH]c(=O)ccc12 | 30* | -4 | / | / | 37*
Cc1csc(NC(=O)CSCC(=O)O)c1-c1nc2ccccc2s1 | 0 | 0 | / | -5 | 35*
CN(C)c1ccc(N=Nc2ccc(S(=O)(=O)O)cc2)c2ccccc12 | 14* | -18 | 4 | 0 | 11
CN1C(=O)c2cc(NC(=O)c3cccs3)ccc2OC[C@H]2O[C@@H](CC(=O)N3CCOCC3)CC[C@H]21 | / | / | 4 | / | /
CC[C@@]1(O)C(=O)OCc2c1cc1n(c2=O)Cc2cc3c(N)cccc3nc2-1 | 1 | 5 | -3 | 0 | 33*
O=C(C[C@@H]1C[C@H]2c3cc(NC(=O)c4cccnc4)ccc3O[C@H]2[C@@H](CO)O1)NCc1cccnc1 | / | / | 22 | / | /
Cc1c(CCC(=O)N2C[C@H]3C[C@@H](C2)c2cccc(=O)n2C3)c(=O)oc2c(C)c(O)ccc12 | -8 | 191* | 1 | / | 8
C[C@@H]1CN([C@H](C)CO)C(=O)Cc2cc(NC(=O)CCN3CCOCC3)ccc2O[C@@H]1CN(C)C(=O)Nc1ccc2c(c1)OCO2 | / | / | -1 | / | /
CCOC(=O)c1[nH]c2cc3c(cc2c1NC(=O)CN1CCC(C)CC1)OCO3 | -6 | 153* | 0 | -11 | 29
CCC(=O)Nc1ccc2c(c1)C(=O)N(C)C[C@H](OC)[C@@H](C)CN(Cc1cccc(F)c1)[C@H](C)CO2 | / | / | 7 | / | /
O=C(NC1=NCCS1)c1ccc(-c2ccc(Cl)cc2)o1 | 1 | 136* | 0 | -6 | 55*
Cc1noc(C)c1S(=O)(=O)N(C)C[C@@H]1Oc2ccc(NC(=O)NC(C)C)cc2CC(=O)N([C@H](C)CO)C[C@H]1C | / | / | -2 | / | /
COc1cccc(-n2c(N)c(C(=O)Nc3c(C)n(C)n(-c4ccccc4)c3=O)c3nc4ccccc4nc32)c1 | -1 | 10 | -2 | -3 | 37*
CCC(C)NC(=O)c1ccc2nc(-c3ccc(OC)c(OC)c3)c(-c3ccc(OC)c(OC)c3)nc2c1 (stereo unspecified) | -1 | -1 | / | 4 | 4
Cc1sc2ncnc(Sc3nnnn3-c3ccccc3)c2c1C | -5 | 27* | 1 | -4 | 9
CCC(=O)N1N=C(c2ccccc2)CC1c1ccccc1 (stereo unspecified) | 1 | -1 | -1 | -3 | 0
COc1ccc2c(=O)c(-c3cnn(-c4ccccc4)c3)c(C)oc2c1 | -3 | 3 | 32 | -2 | -7
CCCCCCSC1=C(C#N)C(=O)NC2(CCCCC2)S1 | ? | -6 | 4 | -3 | 13
Cc1cccc(C)c1NC(=O)CSc1nc(-c2ccco2)cc(C(F)(F)F)n1 | -1 | 2 | -1 | 2 | 33*
Cc1ccc(S(=O)(=O)Nc2ccc3c(c2)C(=O)N([C@@H](C)CO)C[C@H](C)[C@H](CN(C)Cc2ccc(Cl)c(Cl)c2)O3)cc1 | / | / | 1 | / | /
COCC#Cc1cnc2c(c1)C(=O)N([C@@H](C)CO)C[C@@H](C)[C@H](CN(C)C(=O)CCN1CCCCC1)O2 | / | / | 0 | / | /
SMILES | FadD28 FP inh | FBA Mtb inh | BioA inh | Rv3671c inh | GDH-TPI inh
NC(=O)N/N=C/c1ccc(-c2ccc(S(=O)(=O)Nc3ncccn3)cc2)o1 | 1 | 9 | 0 | / | 37*
COc1ccc(/C=N/Nc2cc(C)nc(N3CCOCC3)n2)cc1 | 1 | 0 | / | 2 | 33*
COc1cccc(NC(=O)N2C[C@@H](O)COC[C@H]3O[C@H](CC(=O)NCc4ccccc4F)CC[C@@H]32)c1 | / | / | 3 | / | /
NC(N)=NS(=O)(=O)c1ccc(NC(=S)NC(=O)/C=C/c2ccco2)cc1 | -5 | -5 | -1 | -11 | 57*
O=C1c2cc(Br)ccc2N(Cc2ccc(Br)cc2)S(=O)(=O)C1c1cc(Cl)c(Cl)cc1[N+](=O)[O-] (stereo unspecified) | 30* | -4 | -2 | 2 | 4
COc1ccc2c(C)c(CCC(=O)NC3CC3)c(=O)oc2c1 | -3 | 173* | 1 | -9 | 25
C[C@H]1CCCCO[C@@H](CN(C)C(=O)Nc2cccc3ccccc23)[C@@H](C)CN([C@@H](C)CO)C(=O)c2cc(NS(=O)(=O)c3ccccc3)ccc2O1 | / | / | -2 | / | /
COc1ccc(NC(=O)C(=O)c2cn(CC(=O)N3CCOCC3)c3ccccc23)cc1OC | -2 | 0 | -1 | 9 | 33*
O=C(NC(=S)NNC(=O)c1ccccc1O)c1ccco1 | 1 | 5 | -1 | 25 | 31*
